Among the data in PubChem BioAssay AID1578 (Sanford-Burnham Center for Chemical Genomics, 2009) are inhibition values, retold here.

Out of some 290,000 compounds screened, about 3,000 (1%) were called active. The full list was thinned out, with actives kept by preference. A number with no mark means an inactive call. Rule as the data show it: active = inhibition mostly above about 36% (no sharp cut-off); inactive = mostly below about 34%.

This assay in a line: inhibition of NOD1-driven NF-kB reporter – cell-based, luminescence, uHTS, primary screen (AID 1578).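 Also: HEK-293T reporter cells stimulated with the NOD1 agonist gamma-tri-DAP.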 Particulars: NOD1-driven NF-kB luciferase reporter cells, at 4 µM, hits give high values. A general note: A reporter such as luciferase makes a cellular process visible.
What is called inhibition is the relative decrease from the control value, in per cent. `CC(c1ccco1)N(C(=O)C12CC3CC(CC(C3)C1)C2)c1ccccn1` (stereo unspecified): the inhibition is 17.1%. Consider `O=S(=O)(c1ccc(Cl)c(Cl)c1)c1snnc1-c1ccccc1`, for which the inhibition is 77.3% (active). For `CCc1c(C)nc2ncnn2c1NCCc1ccccc1`, the inhibition was 24%. Regarding `O=[N+]([O-])c1ccc(N2CCN(C(=S)NCc3ccc(Cl)cc3)CC2)cc1`, the inhibition is 89% (active). With `O=C1c2ccccc2-c2c1cccc2C(=O)N1CCCCC1` the figure was -12.6%; with `O=C(CSc1nc2scc(-c3ccccc3)c2c(=O)[nH]1)NC1CCCCC1`, 67.6% (active); with `COc1ccc2c(C)cc(SCC(=O)Nc3cc(C(N)=O)cc(C(N)=O)c3)nc2c1`, -7%. With `O=C1N=C(N2CCOCC2)S/C1=C\c1ccncc1`, the inhibition is -7.7%.

Take `CC(C)(C)C(=O)NC1=NN(c2c(Cl)cc(Cl)cc2Cl)C(=O)C1`: the inhibition is -19.7%. In the case of `Cc1cc(C)n(-c2nc3ccccc3c(=O)n2OCC#N)n1`, the inhibition is 109% (active).

Consider `CCC1CCC(C(=O)NC(C(=O)NCCN2CCOCC2)C(C)C)CC1` (stereo unspecified), for which the inhibition was -24.4%.

Turning to `CCn1c(SCC(=O)Nc2nc(C)c(C)s2)nnc1-c1ccco1`, the inhibition was 4.8%. As for `COc1ccc2c(c1)C=C(CN1CCC(CO)(CCc3ccccc3)CC1)CO2`, the inhibition was -10%.

Consider `Cc1[nH]c2ccccc2c1C(=O)C(=O)N(C)C1CCCCC1`, for which the inhibition was -23.5%.

For the compound `O=C(CSCc1ccc(Cl)cc1)Nc1ccc(O)cc1C(=O)O`, the inhibition was -25.7%. `Cc1cc(C(=O)COc2ccc3ccc(=O)oc3c2)c(C)n1Cc1cccs1`: the inhibition was 22.1%. Regarding `O=C(CN1C(=O)NC2(CCCCC2)C1=O)N1CCN(S(=O)(=O)c2ccccc2)CC1`, the inhibition is -35.1%. In the case of `CC1=CC(C)(C)N(C(=O)CN2C(=O)c3ccccc3C2=O)c2ccccc21`, the inhibition is -18.1%. With `Cc1ccc(NC(=O)CN2CCN(C(=O)C3CCCO3)CC2)c(C)c1` (stereo unspecified), the inhibition is -8.7%. With `CC(=O)n1cc(N(C(=O)CCl)c2ccc([N+](=O)[O-])cc2)c2ccccc21`, the inhibition is 38.7% (active). For the compound `O=C(/C=C/c1cccnc1)/C=C/c1cccnc1`, the inhibition is 49.7% (active). On to `O=C1CCC(C(=O)Nc2cccc3ccccc23)N1` (stereo unspecified), for which the inhibition was 8.1%.

Regarding `C#Cc1ccc([C@@H]2C=C(C(=O)N3CCN(Cc4ccc5c(c4)OCO5)CC3)O[C@H](OCCCCO)C2)cc1`, the inhibition is -5.3%. In the case of `O=C(NCc1ccccc1)c1cnsn1`, the inhibition is -16.6%. For `CCOc1ccc(C(=O)N/N=C(\c2ccccc2)c2ccccn2)cc1`, the inhibition is 63.3%. To `COc1cc(O)cc2cc3c(c(O)c12)C(=O)CC(C)(O)O3` (stereo unspecified) belongs 51.8% (active); to `COC(=O)c1ccccc1C(=O)c1cccc2ccccc12`, 30.1%; to `CC(C)/C=C/CN1CCN(CCCc2ccccc2)C(CCO)C1` (stereo unspecified), 45.1%. For `CCCCC(=O)Nc1ncc([N+](=O)[O-])s1`, the inhibition was -10.8%. For the compound `NC(=O)COC(=O)c1ccc(NS(=O)(=O)c2ccc3c(c2)OCCO3)cc1`, the inhibition was -9.9%. With `Cc1ccccc1NC(=O)c1ccc(Nc2c([N+](=O)[O-])cc([N+](=O)[O-])c3ccccc23)cc1` the figure was 76.4% (active); with `COc1ccccc1Oc1ccnc2cc(Cl)ccc12`, 27.5%. With `CC1=CN2C(=N)/C(=C/c3ccc(C)o3)C(=O)N=C2S1`, the inhibition is -39.8%. Consider `O=C(CSc1nccn1Cc1ccccc1)NC1CCCC1`, for which the inhibition is 12.2%.

As for `COCCn1nnnc1C(c1ccccn1)N1CCN(c2cc(Cl)ccc2C)CC1` (stereo unspecified), the inhibition is -10.8%. Turning to `O=C(COC(=O)c1ccc(Cl)c([N+](=O)[O-])c1)NC1CCCC1`, the inhibition is 3.2%. With `Cc1cccc(NS(=O)(=O)c2cccc(C(=O)Nc3cccc(C(=O)O)c3)c2)c1` the figure was -23.8%; with `CCCCCCCCCC[N+](C)(C)CC/C=C1/c2ccccc2Sc2ccc(Cl)cc21`, -0.8%. On to `CC1(C)Oc2nc3ccccc3n2/C1=C\C#N`, for which the inhibition was 42% (active). For `COc1ccc(OC)c(C2=NS(=O)(=O)N(C)C(C(=O)N3CCC4(CC3)OCCO4)=C2)c1`, the inhibition was -6.5%. Take `NC(=O)/C(=C/c1cccnc1)NC(=O)c1ccccc1`: the inhibition is 4.1%. For the compound `COc1cccc(OC)c1Nc1nc(C)nc2c1nnn2Cc1ccccc1Cl`, the inhibition was -33.1%. For the compound `O=c1cc(C(F)F)oc2c1ccc1ccccc12`, the inhibition is 27.3%.

Consider `O=C(NCc1ccccn1)c1cccc(NS(=O)(=O)c2cccc(F)c2)c1`, for which the inhibition was -15.2%. As to `CCCCOc1ccc(-c2[nH]ncc2C=O)cc1`, the inhibition is -46%.

For the compound `Cc1nc(-c2cccc(NC(=O)c3ccco3)c2)cs1`, the inhibition was -30.5%. With `CCn1c(=O)c2cc(C(=O)NCc3cccs3)sc2c2ccccc21` the figure was -17.9%; with `CCOC(=O)CNC(c1ccccc1)c1cc(Br)ccc1NC(=O)CCN1CCOCC1` (stereo unspecified), 69.7% (active); with `CCc1ccc(NC(=O)c2cnn3ccccc23)cc1`, 50.8%. Turning to `Cc1cc(C(F)F)n2nc(C(=O)Nc3cccc(C(F)(F)F)c3)nc2n1`, the inhibition was -25.8%. For `COc1ccc(C(=O)/C=C/C(=O)N(CC(=O)NC2CCCCC2)CC2CCCO2)c(O)c1` (stereo unspecified), the inhibition was 68.4% (active). Turning to `Cc1cc(N/N=C/c2cccc([N+](=O)[O-])c2)nc(-n2nc(C)cc2C)n1`, the inhibition is -14.5%.

On to `COc1ccc(/C=N/NC(=O)c2c(-c3ccccc3)noc2C)cc1[N+](=O)[O-]`, for which the inhibition was -15.9%. Regarding `Cc1cc(N2CCN(c3nc(-c4ccccc4)cs3)CC2)c2ccccc2n1`, the inhibition was -3.1%. Take `CC1(C)Cc2c(sc3c2c(=N)n(Cc2ccco2)c(=O)n3CC(=O)Nc2ccc(Cl)cc2)CO1`: the inhibition is 1%. On to `O=C(Nc1ccc(F)cc1)c1nc[nH]c1C(=O)O`, for which the inhibition was -6.5%. To `Cc1ccc(NC(=S)NCC(O)c2ccccc2)c(C)c1` (stereo unspecified) belongs -31%. To `Cc1nnc(SCCn2c(N3CCCC(C)C3)nc3c2c(=O)[nH]c(=O)n3C)s1` (stereo unspecified) belongs -9.1%.

As for `CC1CN(CCc2ccccc2)c2nc3c(c(=O)n(C)c(=O)n3C)n2C1` (stereo unspecified), the inhibition is -12.5%. Regarding `Cc1ccccc1Cn1c(C)nc2ccc([N+](=O)[O-])cc2c1=O`, the inhibition is -19.5%. Turning to `c1ccc(-c2nn3c(-c4ccccc4)nnc3s2)cc1`, the inhibition is -69.4%.
